Experimental data: PubChem BioAssay (Tox21)
Activity calls are given as the source filed them. Calls follow the shape of the full dose curve.

Assay: qHTS assay to identify small molecule agonists of the sonic hedgehog signaling (Shh) pathway (AID 1259368);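 also: NIH/3T3-derived 3T3Gli1-Luc cells carrying a stable Gli1-driven firefly luciferase reporter; nearly all actives have a fitted effect of over 15% in size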
Conditions: NIH/3T3 Gli1-Luc reporter, luciferase, 24 h; series mostly up to 92.4 µM
From the text: National Center for Advancing Translational Sciences [NCATS]
NIH Chemical Genomics Center [NCGC]
U.S. Environmental Protection Agency [EPA]
National Institutes of Environmental Health Sciences [NIEHS]
National Toxicology Program [NTP]
The sonic hedgehog (Shh) pathway is essential for normal embryonic development. Dysregulation of the Shh pathway can cause severe developmental defects in organs. Therefore chemicals that interfere with the pathway are potential developmental toxicants. A cell line designated 3T3Gli1-Luc (DMB/OARSA/CFSAN/FDA, Laurel, MD), a NIH/3T3 derived clone containing stably integrated Gli1-Luc reporter is used to detect chemical interference of the Shh pathway, by changes in the expression of the firefly Luc gene under the control of the Gli1 transcriptional response element. This cell line was used to screen Tox21 libraries for identifying and prioritizing the potential developmental toxicants that interfere Shh pathway.
3T3 Gli1-Luc cells were dispensed at 2,000 per well in 5uL of culture medium into white solid bottom 1536-well plates (Greiner Bio-One, Monroe, NC) using a Multidrop Combi (Thermo Scientific, Waltham, MA) dispenser. The assay plates were incubated at 37 C and 5% CO2 for 4hr, and then 23nL of compounds dissolved in DMSO and positive control were transferred using a Pintool station (Wako, San Diego, CA). The assay plates were incubated at 37C and 5% CO2 for 24hr. For luciferase read, 4uL of Amplite Luciferase reporter gene assay reagent (AAT Bioquest, Inc. Sunnyvale, CA) was added to each well of the assay plates using Flying Reagent Dispenser (FRD, Aurora Discovery, San Diego, CA) and incubated at room temperature for 30min. The luminescence signal was measured using a ViewLux plate reader (Perkin Elmer, Shelton, CT).
In the case of O=[N+]([O-])c1ccc([As](=O)(O)O)cc1, the outcome is reported as “inactive”.
For CCC[N+](=O)[O-], the outcome was “inactive”.
For CN(N=O)c1ccccc1, the outcome was “inactive”.
For NCC(O)c1ccc(O)cc1 (stereo not given), the outcome was “inactive”.
With O=[N+]([O-])c1ccc(Oc2ccc(Cl)cc2Cl)cc1 the outcome was “inactive”.
In the case of CCNc1nc(NC(C)C)nc(SC)n1, the outcome is reported as “inactive”.
In the case of Cc1ccc([N+](=O)[O-])cc1C, the outcome is reported as “inactive”.
In the case of CN(C)CCO, the outcome is reported as “inactive”.
With [O-][Cl+2]([O-])O the outcome was “inactive”.
For Nc1ccccc1C(=O)O, the outcome was “inactive”.
With ClCc1cccnc1 the outcome was “inactive”.
For CCCCCCCCCCCC#N, the outcome was “inactive”.
For c1ccc(OP(Oc2ccccc2)Oc2ccccc2)cc1, the outcome was “inactive”.
In the case of CCCN(CCC)N=O, the outcome is reported as “inactive”.
With c1ccc2c(c1)oc1ccccc12 the outcome was “inactive”.
With CC(C)=C[C@@H]1[C@@H](C(=O)OCc2coc(Cc3ccccc3)c2)C1(C)C the outcome was “inactive”.
With CC(C)N1C(=O)c2ccccc2NS1(=O)=O the outcome was “inactive”.
In the case of COC(=O)c1ccccc1N, the outcome is reported as “inactive”.
With CCOC(=O)c1ccccc1C(=O)OCC the outcome was “inactive”.
With Nc1ccc(Br)cc1 the outcome was “inactive”.
For CCC(C)(CC)c1cc(NC(=O)c2c(OC)cccc2OC)on1, the outcome was “inactive”.
With CCOP(=S)(OCC)Oc1cnc2ccccc2n1 the outcome was “inactive”.
In the case of ClCCBr, the outcome is reported as “inactive”.
With COP(N)(=O)SC (stereo not given) the outcome was “inactive”.
For CCCCN(CC)C(=O)SCCC, the outcome was “inactive”.
For Clc1ccc(Cl)cc1, the outcome was “inactive”.
With CCN(CC)c1ccccc1 the outcome was “inactive”.
In the case of CCC[CH2][Sn]([Cl])([Cl])[Cl], the outcome is reported as “inactive”.
With CCCCCCCCCl the outcome was “inactive”.
For C#CCN(C)[C@H](C)Cc1ccccc1, the outcome was “inactive”.
In the case of Cc1cc(-c2cc(C)c(N)c(C)c2)cc(C)c1N, the outcome is reported as “inactive”.
In the case of C=CC(N)=O, the outcome is reported as “inactive”.
In the case of COC(=O)c1ccccc1C(=O)OC, the outcome is reported as “inactive”.
In the case of c1cc2c3c(cccc3c1)CC2, the outcome is reported as “inactive”.
For CCc1cccc(C)c1N(C(=O)CCl)C(C)COC (stereo not given), the outcome was “inactive”.
For CN(C)[C@@H]1C(=O)C(C(N)=O)=C(O)[C@@]2(O)C(=O)C3=C(O)c4c(O)cccc4[C@@](C)(O)[C@H]3C[C@@H]12, the outcome was “inactive”.
For O=NN1CCCCCCC1, the outcome was “inactive”.
For CCCC1COC(Cn2cncn2)(c2ccc(Cl)cc2Cl)O1 (stereo not given), the outcome was “inactive”.
For Oc1ccccc1Cl, the outcome was “inactive”.
For CC(=O)C=C(C)C, the outcome was “inactive”.
